We go through 45 sequences from publication PMC7819943, “Rice protein-binding microarrays: a tool to detect cis-acting elements near promoter regions in rice”.

Over roughly 68,000 sequences, “fluorescence intensity (a.u.)” has its median near 9,100; the highest 2% begin near 16,000. Only a selection was taken, and the highest values are over-represented in it overall.

This experiment deals with OsWRKY34 (Oryza sativa, UniProt Q0JBA9 1-250). The experiment can be described thus: protein-binding microarray (RPBM); PBS, 2% BSA, 51.3 ng/ul salmon testes DNA, 50 uM zinc acetate, 200 nM TF, 25 C, 1 h; high values mean tight binding. The note with it: protein: recombinant; tags: N-terminal polyhistidine and DsRed monomer fusion (pET32a); label: CyDye5-dUTP incorporated in the synthesized complementary strand; 3' TTTTT single-stranded linker to array surface; dsDNA, one strand shown. The procedure, abridged: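 In PBS with 2% BSA, salmon testes DNA and 50 µM zinc acetate, 200 nM protein was incubated on a custom Agilent array at 25 °C for 1 h and then washed off. The array had been made double-stranded by primer extension with Cy5-dUTP and blocked with 2% BSA. The proteins were transcription factors fused N-terminally to polyhistidine and DsRed, expressed in E. coli BL21-CodonPlus and purified on Ni–NTA. The binding signal is per-feature fluorescence intensity (arbitrary units) from an Axon 4000B scanner.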
OsWRKY34, sequence (Q0JBA9 entry or part of it): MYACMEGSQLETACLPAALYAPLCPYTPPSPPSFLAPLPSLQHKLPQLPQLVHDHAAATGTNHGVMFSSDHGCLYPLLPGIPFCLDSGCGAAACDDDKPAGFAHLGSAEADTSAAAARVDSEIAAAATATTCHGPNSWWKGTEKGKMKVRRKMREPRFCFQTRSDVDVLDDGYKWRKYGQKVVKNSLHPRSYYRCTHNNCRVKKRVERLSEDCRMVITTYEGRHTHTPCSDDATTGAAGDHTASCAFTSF
With “TTTTATATCCCTCACCGTACGATCCAACGTTCCGATTTCTCGGAGTCACCTAGTGCAG”, the binding signal was 8890 fluorescence intensity (a.u.).
Next, “TCGGTGGGTGGTTGGGGATATTGCAAAAAGTATATAAAAACGGAGTCACCTAGTGCAG”: 15800 fluorescence intensity (a.u.); “GTGGGATTAGGATTGGAAAATGAATGAAGGGTTAGAATTACGGAGTCACCTAGTGCAG”: 8560 fluorescence intensity (a.u.).
Next, “AACCCACAATTACGCGGCGGTGCATTCTCGTTGCTTTGACCGGAGTCACCTAGTGCAG”: 11400 fluorescence intensity (a.u.).
Turning to “TAATACTTTATGCGTGACTTATCTTTTTAAATTTTTTTCACGGAGTCACCTAGTGCAG”, the binding signal is 8970 fluorescence intensity (a.u.).
Next, “TATTTTAATGTATGATGCCGTTGACTTTTTAACCAACGTTCGGAGTCACCTAGTGCAG”: 27000 fluorescence intensity (a.u.).
Next, “TACACTAACCCTACCATCCCGTACACCACCGAAACCCTAACGGAGTCACCTAGTGCAG”: 8330 fluorescence intensity (a.u.); “TGCGGCCCACCTTTGCTTCTTCGTTGACTTTCTTGCCGTCCGGAGTCACCTAGTGCAG”: 26900 fluorescence intensity (a.u.).
Next, “GGGGTGGCGGTGGCGGTGGTGGTGGTGGTGGTGGTGGAGTCGGAGTCACCTAGTGCAG”: 41600 fluorescence intensity (a.u.); “CGTGGTGGTGGTAGGGGAGGGGATGGATGATATGGCGTGACGGAGTCACCTAGTGCAG”: 22400 fluorescence intensity (a.u.).
Take “TTTGCAACATTTGATTACTCGTCTTATTTAATTTTTTTTTCGGAGTCACCTAGTGCAG”: the binding signal was 8230 fluorescence intensity (a.u.).
Regarding “TGTTATATTTGTATTTGTGCTTTGCTTCTTCTAGGCTTTTCGGAGTCACCTAGTGCAG”, the binding signal was 8740 fluorescence intensity (a.u.).
To “AGACTATCATCTTGAGCTTATTCTTCCATTTGCTCCATCTCGGAGTCACCTAGTGCAG” belongs 8950 fluorescence intensity (a.u.); to “CGTTGACTTTTTTAAATATATTTAGCAGTTCGTCTTATTACGGAGTCACCTAGTGCAG”, 16500 fluorescence intensity (a.u.).
Regarding “CTTCTGCTTGGTGTGTTGTGTGTTTTACCTTGAGTTATCTCGGAGTCACCTAGTGCAG”, the binding signal was 8480 fluorescence intensity (a.u.).
As for “TTACCTTAGATTTGGTAGGGCTGGTTAGGGCTGGTTGGAGCGGAGTCACCTAGTGCAG”, the binding signal was 8680 fluorescence intensity (a.u.).
In the case of “GGCATTTGGGTGTTATGCATGCCGGCCGGCCCGTACGTACCGGAGTCACCTAGTGCAG”, the binding signal was 11700 fluorescence intensity (a.u.).
Take “TTAATTTCACGGTTTCATCTCGACATCTCATCATCTGTTTCGGAGTCACCTAGTGCAG”: the binding signal is 12100 fluorescence intensity (a.u.).
Take “GATCTTGTGCACCTTACAAATTACATTGCCGACCATAAAACGGAGTCACCTAGTGCAG”: the binding signal was 9320 fluorescence intensity (a.u.).
“TGTCTGGTCAACGCACAATTTCGGTCAGTAACTCCCTGGCCGGAGTCACCTAGTGCAG”: the binding signal was 9770 fluorescence intensity (a.u.).
“AGGATCTTTATACACATAGCTACCACAATGGCTACAATTACGGAGTCACCTAGTGCAG”: the binding signal was 8130 fluorescence intensity (a.u.).
Regarding “CACTCAACCTAACTGTTGAACGGTCCTGTTCTGGCCAACGCGGAGTCACCTAGTGCAG”, the binding signal was 8890 fluorescence intensity (a.u.).
For “GTTCTGACTGTTGTGTTGTGGGTGTTTGGTTTATGAGCAGCGGAGTCACCTAGTGCAG”, the binding signal is 8430 fluorescence intensity (a.u.).
To “CCCCGGAAGGGGCGGGGAGGGGAGGGCGGCAGCGGCGCCGCGGAGTCACCTAGTGCAG” belongs 18500 fluorescence intensity (a.u.); to “TAAATATTTGACACCGTTGACTTTTTACACATATTTGACCCGGAGTCACCTAGTGCAG”, 35100 fluorescence intensity (a.u.); to “CGTCGGTGTGGTATGCTTGTCGCGCGGCGGCGCGGCCGTACGGAGTCACCTAGTGCAG”, 8790 fluorescence intensity (a.u.).
Next, “CATATTTTAATTTTAATGTATGACACCGTTGACTTTTCGACGGAGTCACCTAGTGCAG”: 16000 fluorescence intensity (a.u.); “GCAGCAGGGAGGTGGGGCGCAGGAGGAAGAAGAAGAGGGACGGAGTCACCTAGTGCAG”: 13300 fluorescence intensity (a.u.).
To “GGACTCCTGATTTCTACTCTATTCCTATTCCACTAGCTTACGGAGTCACCTAGTGCAG” belongs 14400 fluorescence intensity (a.u.).
Take “TCATTCATATTATTTATTATTTAGTTGTTTGACTTTTTTTCGGAGTCACCTAGTGCAG”: the binding signal is 9600 fluorescence intensity (a.u.).
On to “TTTTGCCATCTGGTAATCCCTCTACCACCAACAGCTACAACGGAGTCACCTAGTGCAG”, for which the binding signal was 9220 fluorescence intensity (a.u.).
To “TTGTAAGTTTGTGTGTAGGAAAGTTTTGATGTGAGGAAAACGGAGTCACCTAGTGCAG” belongs 9150 fluorescence intensity (a.u.); to “ACCCGCCGTCGCTCTCCAACGCGCTCGTCGCGGCGTTCAACGGAGTCACCTAGTGCAG”, 8970 fluorescence intensity (a.u.).
Turning to “CCATTACCAGAACAGAACAGCAGGTTTTAACCTAACATTCCGGAGTCACCTAGTGCAG”, the binding signal was 8110 fluorescence intensity (a.u.).
To “AATACTCCCTCCGTTTCGAAATATTTGACGCCGTTGACTTCGGAGTCACCTAGTGCAG” belongs 12400 fluorescence intensity (a.u.); to “ACATGTAAACTGTGCAATTGATTTTTTTTGTCCACATTTACGGAGTCACCTAGTGCAG”, 10400 fluorescence intensity (a.u.).
As to “GCGCTTCGATTTGGTTTGGTTTGATTCGGTTTGCGAGATGCGGAGTCACCTAGTGCAG”, the binding signal is 8780 fluorescence intensity (a.u.).
As for “ACTTTTTAGTGCGTATTTGACTATTCGTCTTATTTAAAAACGGAGTCACCTAGTGCAG”, the binding signal was 9800 fluorescence intensity (a.u.).
To “ATGATAGGTCCTGGACTCACAAGTTATTGAGAACGGCACGCGGAGTCACCTAGTGCAG” belongs 50900 fluorescence intensity (a.u.); to “CGTTGACTTTTTAGCACATGTTTGACCGTTCGTCTTATTCCGGAGTCACCTAGTGCAG”, 29000 fluorescence intensity (a.u.); to “GGTTGGTGACGCGTTGTTGTTTGTTCCTCAAATTTGTTCTCGGAGTCACCTAGTGCAG”, 16500 fluorescence intensity (a.u.).
Regarding “AATACCAAGTTTATTTCTCACCTGCATTTTAGATTCTCATCGGAGTCACCTAGTGCAG”, the binding signal is 9050 fluorescence intensity (a.u.).
“GCGCTTCTGACCACCACGTGCATTTCCATTTCCCGCTGCACGGAGTCACCTAGTGCAG”: the binding signal was 12700 fluorescence intensity (a.u.).
“ACCACCACCGTCTCAACTCTCTCTCAGACTGTCCGCCATGCGGAGTCACCTAGTGCAG”: the binding signal is 8030 fluorescence intensity (a.u.).
To “GTGCGGTTTTTCTCCTGGTTCTTTTGTGTACTTTATACCACGGAGTCACCTAGTGCAG” belongs 18200 fluorescence intensity (a.u.).
